Test results taken from PubChem BioAssay (NCI).
This is part of a sample that, as a whole, favours compounds with a hit. Of some 83,000 tested, about 20% had one in any assay.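 For each line, cells grew in 96-well plates with the test compound present at a single concentration for 48 hours.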 A number with no mark means an inactive call. Calls of active or inactive are those of the source. The calls were made as follows: active = growth percent below 10; inactive = the rest.

Experiments:
Assay in all cases: NCI-60 one-dose screen, 48 h (100 = growth as untreated, 0 = no growth, -100 = all killed)
Conditions in all cases: 10 µM unless noted
SK-MEL-2 melanoma = test system: SK-MEL-2 melanoma
EKVX NSCLC = test system: EKVX NSCLC
SN12C renal = test system: SN12C renal
UO-31 renal = test system: UO-31 renal
TK-10 renal = test system: TK-10 renal
ACHN renal = test system: ACHN renal
CAKI-1 renal = test system: CAKI-1 renal
A498 renal = test system: A498 renal
CCRF-CEM leukemia = test system: CCRF-CEM leukemia
MOLT-4 leukemia = test system: MOLT-4 leukemia

SMILES | growth (SK-MEL-2 melanoma) | growth (EKVX NSCLC) | growth (SN12C renal) | growth (UO-31 renal) | growth (TK-10 renal) | growth (ACHN renal) | growth (CAKI-1 renal) | growth (A498 renal) | growth (CCRF-CEM leukemia) | growth (MOLT-4 leukemia)
Nc1nc2ccc([C@@H]3Nc4ccc5[nH]ncc5c4[C@H]4[C@H]5CCC(C5)[C@H]43)cc2s1 | -1.54% (active) | 16.2% | 11.4% | 30.4% | 46.3% | 29.7% | 29.8% | -2.86% (active) | 21.2% | 7.02% (active)
O=C1C=CC(=O)N1c1cccc(N2C(=O)C=CC2=O)c1 | 111% | 95.6% | 106% | 28.4% | 33.1% | -26% (active) | 37.3% | 111% | -22.3% (active) | 103%
C[C@]12CCc3nc(Nc4ccc(O)cc4)sc3C1=CC[C@@H]1[C@@H]2CC[C@]2(C)/C(=N/NC(N)=S)CC[C@@H]12 | -13.5% (active) | -19.1% (active) | -46.7% (active) | -42% (active) | -7.19% (active) | -72.4% (active) | -36.2% (active) | 93.1% | -7.49% (active) | -5.84% (active)
F | -27.7% [6.87 mM] (active) | -14.8% [6.87 mM] (active) | 27% [6.87 mM] | 12% [6.87 mM] | 4.45% [6.87 mM] (active) | 23.6% [6.87 mM] | 28.9% [6.87 mM] | -28.8% [6.87 mM] (active) | 29.9% [6.87 mM] | 23.5% [6.87 mM]
CN1CCN(Cc2ccc(NC(=O)c3cncc(C#Cc4cnc5cccnn45)c3)cc2C(F)(F)F)CC1 | -58.6% (active) | -39.1% (active) | 3.05% (active) | 0.419% (active) | -4.27% (active) | 5.04% (active) | 5.93% (active) | -33.1% (active) | 5.9% (active) | -1.76% (active)
CC(=O)N[C@@H](CCC(N)=O)C(=O)O | 118% | 107% | 85.7% | 65.7% | 107% | 94.7% | 73.8% | 86.6% |  | 95.3%
CC1(C)CC[C@]2(C(=O)N3CCNCC3)CC[C@]3(C)C(=CC[C@@H]4[C@@]5(C)CCC(=O)C(C)(C)[C@@H]5CC[C@]43C)[C@@H]2C1 | 105% | 96.7% | 101% | 94.8% | 101% | 112% | 94.2% | 126% |  | 103%
O=C1Cc2c([nH]c3ccc([N+](=O)[O-])cc23)-c2ccccc2N1 | -21.5% (active) | 17.1% | 44.1% | 4.74% (active) | 12% | 11.5% | 16.4% | -5.07% (active) | 1.61% (active) | 2.18% (active)
FC1(F)CCN(Cc2c[nH]c3cc(Cl)ccc23)C[C@H]1CCc1ccccc1 | 76.6% | 63% | 54.3% | 42% | 61.6% | 62.5% | 62.1% | 82% | 45.9% | 26.7%
COc1ccc(Nc2ncccc2C(=O)NCc2cn(Cc3cc(OC)cc(OC)c3)nn2)cc1 | 89.5% | 92.5% | 109% | 65.7% | 108% | 93.8% | 101% | 95.8% |  | 82.7%
